The results in this text go back to PubChem BioAssay (NCATS).

Holding throughout (experiment): qHTS profiling for inhibitors of Plasmodium falciparum proliferation (AID 504749); also: nearly all actives have a fitted effect of over 60% in size
Holding throughout (details): P. falciparum in erythrocytes, SYBR Green DNA, 72 h; series mostly up to 28.7 µM
For orientation: In qHTS, concentration-response curves come from the screen itself.

Test [1] concerns CP237. A digest of the protocol: (§1)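 Parasite proliferation within erythrocytes, 72 h exposure. Endpoint: SYBR Green I fluorescence after overnight lysis at room temperature. Controls: 0.29 uM artemisinin, DMSO.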
The subject of test [2] is CP238. In short, it runs like this: as §1
Test [3] has as its system CP247. A digest of the protocol: as §1
For test [4], the system named is CP250. A digest of the protocol: as §1
The subject of test [5] is CP252. A digest of the protocol:
as §1

The test system of test [6] is CP256. A digest of the protocol: as §1
For test [7], the system named is CP260. A digest of the protocol: as §1
Test [8] concerns CP262. In short, it runs like this:
as §1

The test system of test [9] is CP265. A digest of the protocol: as §1
The subject of test [10] is CP266. In short, it runs like this:
as §1

For test [11], the system named is CP268. A digest of the protocol:
as §1

Test [12] relates to CP269. In short, it runs like this:
as §1

The subject of test [13] is CP286. In short, it runs like this:
as §1

Test [14] has as its system CP291. A digest of the protocol: as §1
Test [15] concerns CP297. A digest of the protocol: as §1
The test system of test [16] is CP305. In short, it runs like this:
as §1

In test [17] the test system is CP315. A digest of the protocol: as §1
For test [18], the system named is CP325. A digest of the protocol:
as §1

The subject of test [19] is CP329. In short, it runs like this:
as §1

For test [20], the system named is CP335. A digest of the protocol:
as §1

Results filed as inconclusive are left out. The source made the active and inactive calls. Calls follow the shape of the dose curve; as a rule, active = well fitted inhibition curve with a large enough effect; inconclusive = small, poorly fitted or top-dose-only effect; inactive = flat fitted curve, though single readings scatter.
Potency is read from the fitted curve at half-maximal effect.

As to `Cc1cccn2c(=O)c(-c3nnn[nH]3)cnc12`, the Potency entry in [1], in test [2], in test [3], in test [4], in [5] and in test [6] was “inactive” each time. The Potency result in test [7], in [8], in test [9], in test [10], in test [11] and in test [12] was “inactive” in each case. For the same compound, the Potency entry in test [13], in test [14], in test [15], in test [16], in test [17] and in test [18] was “inactive” throughout. Also, the Potency entry in test [19] and in test [20] was “inactive” in each case.

For `CCOC(=O)n1ccn(C)c1=S`, the Potency result in [1], in [2], in test [3], in test [4], in test [5] and in [6] was “inactive” each time. Further, the Potency entry in test [7], in test [8], in [9], in [10], in test [11] and in [12] was “inactive” in each case. The Potency result in test [13], in test [14], in test [15], in [16], in [17] and in test [18] was “inactive” in each case. The Potency result in test [19] and in test [20] was “inactive” throughout.

Take `CCC(C(=O)OCCN(CC)CC)c1ccccc1` (stereo not drawn): the Potency entry in test [1], in test [2], in test [3], in test [4], in test [5] and in test [6] was “inactive” in each case. Also, the Potency entry in [7], in [8], in test [9], in test [10], in test [11] and in test [12] was “inactive” throughout. In addition, the Potency entry in [13], in test [14], in test [15], in test [16], in [17] and in test [18] was “inactive” in each case. Moreover, the Potency entry in test [19] and in test [20] was “inactive” throughout.

For `CC(O)C(=O)O` (stereo not drawn), the Potency result in [1], in test [2], in [3], in test [4], in [5] and in [6] was “inactive” each time. For the same compound, the Potency result in test [7], in [8], in test [9], in test [10], in test [11] and in test [12] was “inactive” each time. For the same compound, the Potency entry in [13], in test [14], in test [15], in test [16], in test [17] and in test [18] was “inactive” throughout. For the same compound, in [19], the Potency entry is “inactive”.

Consider `CCCCCCCCCCCCCCCCCC(=O)OCC(O)CO` (stereo not drawn), for which the Potency result in test [1], in test [2], in test [3], in test [4], in test [5] and in [6] was “inactive” each time. Besides, the Potency result in test [7], in test [8], in [9], in test [10], in [11] and in [12] was “inactive” in each case. In addition, the Potency result in test [13], in test [14], in test [15], in test [16], in test [17] and in test [18] was “inactive” in each case. Besides, the Potency entry in test [19] was “inactive”.

On to `C[C@H]1C[C@H]2[C@@H]3CCC4=CC(=O)C=C[C@]4(C)[C@@]3(Cl)[C@@H](O)C[C@]2(C)[C@@]1(O)C(=O)CO`, for which the Potency entry in test [1], in test [2], in test [3], in test [4], in test [5] and in test [6] was “inactive” in each case. Also, the Potency result in [7], in [8], in test [9], in test [10], in [11] and in test [12] was “inactive” throughout. Further, the Potency result in [13], in test [14], in [15], in test [16], in [17] and in test [18] was “inactive” throughout. For the same compound, the Potency result in test [19] and in test [20] was “inactive” each time.

In the case of `CC(C)(CO)[C@@H](O)C(=O)NCCCO`, the Potency entry in test [1], in [2], in test [3], in [4], in [5] and in test [6] was “inactive” throughout. Further, the Potency entry in [7], in test [8], in test [9], in test [10], in test [11] and in test [12] was “inactive” each time. In addition, the Potency result in test [13], in [14], in test [15], in [16], in [17] and in [18] was “inactive” in each case. Besides, the Potency entry in [19] and in test [20] was “inactive” throughout.

With `O=C1CCC(c2ccc(-n3ccnc3)cc2)=NN1`, the Potency entry in test [1], in test [2], in test [3], in [4], in test [5] and in test [6] was “inactive” in each case. Besides, the Potency entry in test [7], in test [8], in [9], in test [10], in test [11] and in test [12] was “inactive” in each case. Also, the Potency entry in test [13], in test [14], in test [15], in test [16], in [17] and in test [18] was “inactive” in each case. The Potency result in test [19] and in test [20] was “inactive” in each case.

Take `Cc1ncc(CSSCc2cnc(C)c(O)c2CO)c(CO)c1O`: the Potency result in test [1], in test [2], in [3], in [4], in test [5] and in test [6] was “inactive” throughout. For the same compound, the Potency entry in test [7], in test [8], in [9], in [10], in [11] and in test [12] was “inactive” each time. Also, the Potency result in test [13], in test [14], in test [15], in [16], in [17] and in test [18] was “inactive” throughout. Also, the Potency entry in [19] and in test [20] was “inactive” each time.

Take `CC1(C)CCC(NC(=O)[C@@H](N)CCC(=O)O)CC1`: the Potency entry in test [1], in test [2], in test [3], in test [4], in [5] and in [6] was “inactive” each time. Moreover, the Potency result in [7], in [8], in test [9], in test [10], in test [11] and in test [12] was “inactive” each time. Moreover, the Potency result in test [13], in test [14], in test [15], in [16], in test [17] and in test [18] was “inactive” throughout. In addition, the Potency entry in [19] and in test [20] was “inactive” each time.

For `COc1cc(OC)cc(OC)c1`, the Potency result in test [1], in test [2], in test [3], in [4], in test [5] and in [6] was “inactive” in each case. Moreover, the Potency entry in test [7], in [8], in test [9], in test [10], in [11] and in [12] was “inactive” in each case. Moreover, the Potency entry in test [13], in [14], in test [15], in [16], in [17] and in test [18] was “inactive” throughout. For the same compound, the Potency entry in test [19] and in [20] was “inactive” each time.

On to `CC[N+](CC)(CCNC(=O)C(=O)NCC[N+](CC)(CC)Cc1ccccc1Cl)Cc1ccccc1Cl`, for which the Potency in test [1] was 3160 nM (active); in test [2] it was 2510 nM (active); in test [3], 3550 nM (active); in [4] it was 2510 nM (active); in [5] it was 4470 nM (active); in test [6], 398 nM (active). For the same compound, the Potency in test [7] is 1580 nM (active); in [8] it was 849 nM (active); in [9], 562 nM (active); in test [10], 2690 nM (active); in test [11], 7570 nM (active); in [12], 4780 nM (active). Moreover, the Potency in test [13] is 891 nM (active); in [14], 6750 nM (active); in test [15], 2690 nM (active); in test [16], 3010 nM (active); in test [17] it was 3790 nM (active); in test [18] it was 3380 nM (active). Moreover, the Potency in test [19] was 2390 nM (active); in test [20], 2690 nM (active).

Regarding `Cc1cc(=O)n(-c2ccccc2)n1C`, the Potency result in test [1], in [2], in test [3], in test [4], in test [5] and in test [6] was “inactive” throughout. In addition, the Potency entry in test [7], in test [8], in test [9], in [10], in test [11] and in test [12] was “inactive” in each case. In addition, the Potency entry in test [13], in test [14], in test [15], in test [16], in test [17] and in test [18] was “inactive” each time. Besides, the Potency result in test [19] and in [20] was “inactive” throughout.

Turning to `CCOc1ccc(NC(=O)CC(C)O)cc1` (stereo not drawn), the Potency result in [1], in test [2], in [3], in test [4], in test [5] and in test [6] was “inactive” throughout. In addition, the Potency entry in [7], in [8], in [9], in test [10], in [11] and in test [12] was “inactive” each time. Further, the Potency entry in [13], in [14], in test [15], in test [16], in test [17] and in test [18] was “inactive” throughout. Further, the Potency result in test [19] and in test [20] was “inactive” in each case.
